# Bioassay records: PubChem BioAssay, several laboratories
# PrPC surface inh – reduces human prion protein on the cell surface. inhibition, % at 13.8 µM. P04156. cell surface PrPC, TR-FRET read-out. 370,000 tested, 0.43% active; in the data active = inhibition above about 24%; note: 0% = median of the test wells and 100% = reference compound wells
# Vc quorum ag – induces V. cholerae light production without autoinducers; V. cholerae BH1578 lux reporter, luminescence, 6 h; activation, % at 18.7 µM; 350,000 tested, 0.16% active; in the data active = activation mostly above about 9.7%, no sharp cut-off
# Yp Topo-I inh – blocks Yersinia pestis topoisomerase I activity. activity, % at 10 µM. Y. pestis Topo-I cleavage product accumulation, plate reader. 360,000 tested, 0.064% active; in the data active = activity above about 50%, passing the limit was not always enough
# VHR inh abs – inhibitors of human VHR1 phosphatase (DUSP3); inhibition, % at 13.3 µM; recombinant VHR phosphatase, pNPP absorbance; P51452; 290,000 tested, 0.52% active; in the data active = inhibition above about 50%
# Target sequence (P51452 whole entry, looked up): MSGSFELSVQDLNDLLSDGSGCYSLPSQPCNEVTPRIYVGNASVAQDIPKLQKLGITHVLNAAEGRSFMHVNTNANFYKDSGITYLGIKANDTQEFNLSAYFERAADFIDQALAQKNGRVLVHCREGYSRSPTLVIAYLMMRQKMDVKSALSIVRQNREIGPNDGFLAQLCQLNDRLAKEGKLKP
# CCHF vOTU inh-1 – blocks the CCHF virus ovarian tumor domain protease | CCHFV vOTU protease, Pep-AMC fluorescence | inhibition, % at 11.5 µM | 370,000 tested, 0.55% active; note: 0% = vehicle wells with enzyme and 100% = no enzyme wells
# MazEF act – MazEF (E. coli) toxin RNase activation; AID 504720; activation, % at 20 µM; FAM/BHQ RNA-DNA oligo cleavage fluorescence, 5 h; P0AE70; 350,000 tested, 0.32% active; in the data active = activation above about 50%
# Target sequence (P0AE70 whole entry, looked up): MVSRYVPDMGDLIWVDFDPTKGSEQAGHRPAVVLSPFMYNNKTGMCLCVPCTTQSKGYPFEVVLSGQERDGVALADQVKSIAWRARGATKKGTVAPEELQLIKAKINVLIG
# CCHF vOTU inh-2 – confirmation of CCHF virus vOTU protease inhibitors | 1,900 tested, 17% active | inhibition, % at 11.5 µM | Recombinant CCHFV vOTU, Pep-AMC fluorescence | shares compounds with CCHF vOTU inh-1
# The depositor's hits bear a star; i = inactive; x = not tested or not shown. A selection: hits, their analogues and other compounds. The true share with any hit is near 1.8%. Cut-off read from the data, not from the text of the source, unless noted: active = inhibition above about 30%; inactive = the rest.
SMILES,PrPC surface inh,Vc quorum ag,Yp Topo-I inh,VHR inh abs,CCHF vOTU inh-1,MazEF act,CCHF vOTU inh-2
C[C@@H]1CCCCO[C@@H](CN(C)C(=O)Nc2ccccc2)[C@@H](C)CN([C@H](C)CO)C(=O)c2cc(N(C)C)ccc2O1,9,0,3,x,31*,7,-19
Cc1nn(-c2ccccc2)c2sc(C(=O)N3CCC4(CC3)OCCO4)cc12,0,x,x,x,15,x,x
CC1CCc2c(sc(NC(=O)c3ccco3)c2C(=O)O)C1 (centres undefined),0,0,6,10,32*,2,0
CCN(c1ccc(NC(=O)COC(=O)C2CCN(c3ccc(C(F)(F)F)cn3)CC2)cc1)C(C)C,5,i,39,x,30*,-2,23
CCOC(=O)CSc1nc(-c2ccc(OC)cc2)ns1,1,i,3,2,33*,-18,0
COC(=O)[C@]12C[C@H](CC(=O)NCc3cccc(C(F)(F)F)c3)C(=O)N(Cc3ccco3)C1=C[C@H](C(C)C)O[C@@H]2C1CC1,4,x,x,x,31*,x,0
Cc1cccc(NC(=O)CC(=O)Nc2cccc(C)c2)c1,5,-1,-6,47,-3,-3,x
N#CCC[C@H]1CC[C@]2(CCCN(C(=O)C3CCCC3)C2)O1,5,x,x,x,1,x,x
O=S(=O)(c1ccccc1)c1nc(-c2ccc(Cl)cc2)oc1NCCCN1CCOCC1,5,-3,44,x,6,1,x
Cc1[nH][nH]c(=O)c1C(c1ccc(-c2cccc(C(=O)O)c2)o1)c1c(C)[nH][nH]c1=O,3,-1,-4,30,40*,-7,-14
CCCCCCCCCCCCN1[C@@H](CC(=O)O)c2cc(F)ccc2S1(=O)=O,-2,-2,16,x,32*,-2,42*
COc1ccc(C(CCN2CCCC(C)C2)c2c(OC)cc(OC)c3c2OC(=O)CC3c2cc(OC)c(OC)c(OC)c2)cc1 (centres undefined),x,-2,18,11,x,6,x
O=C(CSc1nnc(-c2ccccn2)n1-c1ccccc1)c1ccc(Cl)c(Cl)c1,3,x,x,x,5,x,x
C=CCOC(Cn1ccnc1)c1ccc(Cl)cc1Cl (centres undefined),10,i,12,x,8,-3,x
CCCN(CC(=O)Nc1cccc(S(N)(=O)=O)c1)CC(=O)Nc1ccc(F)c(F)c1F,0,0,2,5,-1,5,x
COc1ccc(C(=O)OCC(=O)N2c3ccccc3CC2C)cc1S(=O)(=O)N1CCOCC1 (centres undefined),2,0,2,x,-9,-3,x
Cc1ccc2c(c1)[C@H]1[C@H](CO2)[C@H](c2ccccc2)[C@]2(C)C(=O)N(Cc3ccc(Cl)cc3)CC(=O)N12,11,i,15,x,7,-14,x
COc1ccc(-c2csc(NC(=O)c3ccc(OCC(=O)N4CCOCC4)c(OC)c3)n2)cc1OC,4,-3,10,3,0,7,x
CCOC(=O)Cc1nc(N2CCN(C=O)CC2)c2c(C)c(C(=O)OCC)sc2n1,1,x,x,x,4,x,x
COC(=O)CCCC1=CC2=C(c3ccccc3)C(=O)C(C)(OC(=O)C3CCCC3)C(=O)C2=CN1C1CCCCC1 (centres undefined),-2,-2,25,15,33*,-1,22
COC1=C(Nc2ccc(OC)cc2)C(=O)c2ccccc2C1=O,9,2,-1,-4,59*,-3,9
O=S(=O)(c1ccc(F)cc1)N1CCCN(c2nccc(C(F)(F)F)n2)CC1,-2,i,1,-4,2,-20,x
COc1ccc(C(=O)NCCCC2CCCC2)cc1OC1CCN(C(C)C)CC1,-9,i,0,x,-9,16,x
COc1ccc(CNS(=O)(=O)/C=C/c2ccc(F)cc2CNC(=O)OC(C)(C)C)cc1,0,x,x,x,9,x,x
CNC(=O)c1ccc(-c2cc(C(F)(F)F)nn2C)s1,-1,0,-8,-11,-10,-3,x
O=C(NC1CCCCN(Cc2cccc(F)c2)C1=O)c1ccc2ccccc2c1 (centres undefined),-5,x,x,x,5,x,x
COC(=O)[C@]12C[C@H](CC(=O)NCc3cccc(C(F)(F)F)c3)C(=O)N(CCC3=CCCCC3)C1=C[C@H](C(C)C)O[C@@H]2C1CC1,12,x,x,x,33*,x,7
